About 83,000 compounds went through this panel and 20% of them were active in at least one assay; those are over-represented in the sample as a whole.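 Method: cells in 96-well plates; compound added at one concentration; 48 h incubation; percent growth measured; values under 10 scored active.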 Active and inactive are the calls of the source.
Experiments:
Test in all cases: NCI-60 one-dose screen, 48 h (100 = growth as untreated, 0 = no growth, -100 = all killed)
Settings in all cases: 10 µM unless noted
[1] = system: SR leukemia
[2] = system: RPMI-8226 leukemia
[3] = system: OVCAR-5 ovarian
[4] = system: OVCAR-4 ovarian
[5] = system: SK-OV-3 ovarian
[6] = system: IGROV1 ovarian
[7] = system: OVCAR-3 ovarian
[8] = system: HS 578T breast
[9] = system: NCI/ADR-RES ovarian

Measured: growth

Nc1nc2ccccc2c2c1S(=O)(=O)c1ccc(Cl)cc1C2=O
active: [1] 3.3% | [2] -15.1% | [4] 7.52% | [7] -12.5% | [8] 6.88%
inactive: [3] 13.9% | [5] 58.6% | [6] 27.6% | [9] 24.8%

CN(C)CCNC(=O)c1cc2c3cc(Cl)ccc3[nH]c2c2ncccc12
inactive: [3] 32.7% | [4] 34.1% | [5] 46.1% | [6] 20.9% | [8] 24.2% | [9] 25.3%
active: [1] -17.6% | [2] -11% | [7] 0.195%

Cc1cccc(/C=C2\CN(C(=O)OC(C)(C)C)C/C(=C\c3cccc(C)c3)C2=O)c1
inactive: [3] 109% | [4] 89.2% | [5] 93.3% | [6] 90.4% | [7] 97.5% | [8] 96.7% | [9] 88%
active: [1] 6.54% | [2] -7.31%

COc1ccc(NC(=O)c2sc3nc(C)c(C(=O)/C=C/c4ccccc4)cc3c2N)cc1
active: [2] -24.4% | [7] 0.065%
inactive: [1] 14.7% | [3] 63.5% | [4] 52.3% | [5] 103% | [6] 17% | [8] 34% | [9] 15.5%

c1ccc([P+](c2ccccc2)(c2ccccc2)c2ccc3c4ccc([P+](c5ccccc5)(c5ccccc5)c5ccccc5)c5cccc(c6cccc2c63)c54)cc1
active: [2] -8.35% | [5] -7.17% | [6] 6.28%
inactive: [1] 14.7% | [3] 24.3% | [4] 23.6% | [7] 19.3% | [8] 15.8% | [9] 72%

COc1cc(-c2cncn2-c2ccc(-c3nc4ccc(F)cc4s3)cc2)ccc1F
inactive: [1] 73% | [2] 53.6% | [3] 75.7% | [4] 85.6% | [5] 106% | [7] 97.5% | [8] 97.4% | [9] 80.3%

CCSC(SCC)c1ccc(Cl)cc1
inactive: [1] 109% | [2] 106% | [3] 109% | [4] 108% | [5] 101% | [7] 113% | [8] 102% | [9] 97.1%

C[PH+](c1nc2ccccc2nc1[PH+](C)C(C)(C)C)C(C)(C)C.C[PH+](c1nc2ccccc2nc1[PH+](C)C(C)(C)C)C(C)(C)C.[Au+].[Cl-] (stereo not drawn)
active: [1] 6.59% | [2] -18.1% | [3] -100% | [4] -100% | [5] -100% | [6] -87.9% | [7] -100% | [8] -38.6% | [9] -79.5%

CCOC(=O)C1=C(c2ccccc2)N=C2SC=C(c3ccc(Cl)cc3)N2C1c1ccc(Cl)cc1 (stereo not drawn)
inactive: [1] 75.7% | [2] 65.9% | [3] 96.9% | [4] 48.7% | [5] 86.5% | [6] 72.3% | [7] 65.8% | [8] 85.2% | [9] 92.3%

O=C(Nc1ccc(Oc2cccc(Cl)c2)c(Cl)c1)c1cccnc1
inactive: [1] 19.9% | [2] 11.9% | [3] 71.2% | [4] 47.8% | [5] 34.3% | [6] 42.1% | [8] 31.1% | [9] 11.9%
active: [7] 2.66%

S=c1sc2c(Cl)nc(-c3cccnc3)nc2n1-c1ccccc1
inactive: [3] 125% | [4] 70.6% | [5] 87.9% | [7] 52.2% | [8] 55.9% | [9] 60.2%
active: [1] -27.2% | [2] -3.47% | [6] -60.2%

CN(C)S(=O)(=O)c1cccc(C(=O)Nc2nc(-c3ccc(F)c(F)c3)cs2)c1
inactive: [1] 41% | [2] 63.2% | [3] 86.1% | [4] 37.2% | [5] 108% | [6] 41.6% | [7] 70.8% | [8] 107% | [9] 22.5%

CNC(=O)c1[nH]cc(-c2ccc(OC)cc2)c1-c1cc(OC)c2c(c1OC)OCO2
inactive: [1] 102% | [2] 108% | [3] 95.8% | [4] 96.4% | [5] 99.9% | [6] 87.4% | [7] 100% | [8] 115% | [9] 95.8%

Cn1ccnc1C(=O)/C=C/c1ccc(C(=O)Nc2ccccc2O)cc1
active: [1] -21.2% | [2] -11.9% | [7] -17.9%
inactive: [3] 79.3% | [4] 36.4% | [5] 54.7% | [6] 30.9% | [8] 78.9% | [9] 23.7%

O=S(=O)(Nc1ccc(F)cc1F)c1ccc(-c2cnc(C3CC3)o2)cc1
inactive: [1] 10.9% | [2] 18.1% | [3] 51.8% | [4] 46.8% | [6] 32.6% | [7] 13.4% | [8] 27.4% | [9] 19.4%

C=C(C)[C@@H]1CC[C@]2(C(=O)N3CCOCC3)CC[C@]3(C)[C@H](CC[C@@H]4[C@@]5(C)C/C(=C/c6ccncc6)C(=O)C(C)(C)[C@@H]5CC[C@]43C)[C@@H]12
active: [2] 4.12%
inactive: [1] 34.7% | [3] 93.3% | [4] 49.4% | [5] 73.9% | [7] 52.4% | [8] 74.5% | [9] 72.3%

CCSc1oc(-c2ccccc2)nc1[P+](c1ccccc1)(c1ccccc1)c1ccccc1
active: [1] 1.17% | [2] -18.9% | [5] -16.1% | [6] 5.02% | [7] 3.17%
inactive: [3] 27.6% | [4] 13.1% | [8] 18.4% | [9] 67.4%

O=C(/C=C/c1cccs1)Nc1ncc(Cc2ccccc2F)s1
inactive: [1] 26.1% | [2] 23.7% | [3] 34.5% | [4] 48% | [5] 27.5% | [6] 35.4% | [8] 16% | [9] 11.6%
active: [7] -6.37%

Source: PubChem BioAssay (NCI)
